# ClpP mod = qHTS Assay for Activators of ClpP; ATP-dependent Clp protease proteolytic subunit (Bacillus subtilis (strain 168)), P80244; purified B. subtilis ClpP, FRET peptide cleavage, 20 min; Potency, µM (highest dose often 57.5 µM), for the others: top-dose activity change, negative = active; 1.9% of 340,000 active; active means well fitted falling curve with a large enough effect; inconclusive means small, poorly fitted or top-dose-only effect; inactive means no such curve, though single readings can be large or run the other way; further: the source files actives as falling curves though it sought activators and does not explain the sign; nearly all actives have a fitted effect of over 65% in size
# Target sequence (P80244 whole entry, looked up): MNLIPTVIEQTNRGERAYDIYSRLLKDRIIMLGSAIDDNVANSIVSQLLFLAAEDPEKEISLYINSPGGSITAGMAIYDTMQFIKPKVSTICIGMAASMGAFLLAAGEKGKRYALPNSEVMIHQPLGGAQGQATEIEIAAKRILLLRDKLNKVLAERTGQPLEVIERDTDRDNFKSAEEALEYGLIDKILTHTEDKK
#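 Buffer: 100 mM Tris/HCl pH8, 100 mM KCl, 0.05% low protease BSA, 2.5% glycerol, 0.01% Tween-20. ClpP 10 microg/mL final; 20 min RT; delta FRET normalized to ADEP and DMSO controls.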
# TDP1 block = TDP1 (human) enzyme inhibition; Q9NUW8; recombinant TDP1, AlphaScreen DNA substrate cleavage; Potency, µM (top dose mostly 130 µM), for the others: top-dose activity change, negative = inhibition, hits mostly inhibitors; 0.28% of 350,000 active; further: on the % scale 0 is the no-effect control and ±100 the full control effect; nearly all actives have a fitted effect of over 40% in size
#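 Compounds were preincubated with Tdp1 (1 nM final) for 15 min at room temperature before substrate (15 nM final) started a 5 min reaction; beads (10 ug/ml final) were then added for 10 min before AlphaScreen detection.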
# DT40 TDP1 no CPT = qHTS for Inhibitors of human tyrosyl-DNA phosphodiesterase 1 (TDP1): qHTS in cells in absence of CPT; DT40 Tdp1-/- hTDP1 cells, no CPT, ATP luminescence, 48 h; Potency, µM (doses to about 46.2 µM), for the others: at the highest dose activity change, negative = growth inhibition, hits mostly inhibitors; 15% of 420,000 active; AID 686978, 2013; further: on the % scale 0 is the no-effect control and ±100 the full control effect; nearly all actives have a fitted effect of over 55% in size
#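 Luminescent ATP content (CellTiter-Glo) served as the growth readout. Knockout chicken DT40 cells expressing human TDP1 were exposed to compounds without camptothecin for a minimum 48 hr at 37 °C.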
# TDP1 cell CPT = growth inhibition of DT40 Tdp1-/-;hTDP1 cells with camptothecin (screen for TDP1 inhibitors). chicken DT40 Tdp1-/-;hTDP1 cells + 20 nM CPT, ATP luminescence, 48 h. Potency, µM (titrated, usually from 46.2 µM), for the others: at the highest dose activity change, negative = growth inhibition, hits mostly inhibitors. 12% of 420,000 active; further: on the % scale 0 is the no-effect control and ±100 the full control effect; nearly all actives have a fitted effect of over 55% in size
#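 Chicken DT40 Tdp1-/- cells stably complemented with human TDP1 were seeded at 400 cells/well in medium containing 20 nM camptothecin, exposed to pin-transferred compounds, and grown at 37 °C for at least 48 hr. Viability was read as ATP luminescence.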
# Active calls of the source: *; ? = inconclusive; . = no result given; ! = a repeat was not active; [ ] = dose if it differs, or a comment. Hits are enriched below; roughly 17% of the tested compounds scored in any of these assays. Unless noted, the call rests on the fitted dose curve; in most records, active means well fitted curve in the direction sought with a large enough effect; inconclusive means small, poorly fitted or top-dose-only effect, or another doubt; inactive means no such curve, though single readings can be large; an effect the other way counts as inactive or inconclusive. Potency means the concentration at half of the fitted maximal effect.
SMILES,ClpP mod,TDP1 block,DT40 TDP1 no CPT,TDP1 cell CPT
CC1c2[nH]c3ccccc3c2CCN1C(=O)Nc1ccccc1 (stereo unspecified),-12%,1%,23µM*,23µM*
Cc1ccc(C)c(N2CCN(C(=O)CN3C(=O)COc4ccc(S(=O)(=O)N5CCCC5)cc43)CC2)c1,1%,4%,.,.
Nc1nc(N)c(N=O)c(Nc2ccc(Cl)c(Cl)c2)n1,-1%,.,7.3µM*,4.1µM*
CN(C(=O)c1cnn(-c2nccc(-c3ccccc3C(F)(F)F)n2)c1C1CC1)C1CCOC1 (stereo unspecified),.,.,-17%,?
COc1ccc(NS(=O)(=O)c2csc(C(=O)N3CCCC3)c2)cc1,-1%,1%,?,-28%
CN(CCC#N)C(=O)COC(=O)c1ccccc1C(=O)c1ccc(Cl)c([N+](=O)[O-])c1,.,-2%,?,16µM*
Cc1ccc(CSCc2ccc(C(=O)NCCCN3CCOCC3)o2)cc1,1%,0%,6.5µM*,?
CC(c1ccccc1)N(C)C(=O)CSc1nnc(C2CC2)n1C1CC1 (stereo unspecified),-2%,1%,21%,3%
N#Cc1nc(-c2ccco2)oc1N1CCCC1,?,-1%,-1%,5%
COc1ccc(S(=O)(=O)c2c(Nc3c(C)cccc3C)sc(C(=O)c3ccc4c(c3)OCO4)c2N)cc1,-23%,1%,2.9µM*,5.2µM*
COc1cc2ccccc2cc1C(=O)Nc1ccccc1N1CCCC1,-29%,-3%[0.505 µM],?,?
CCOC(=O)CN1C(=O)N(c2ccccc2OC)S(=O)(=O)c2ccccc21,1%,.,12%,-5%
Cc1ccc(S(=O)(=O)Cc2nc(-c3ccc(C(=O)NCc4ccccc4F)cc3)oc2C)cc1,.,0%,.,.
CCCCCCSc1ccc(-c2nc3ccc(C)cn3c2NCc2ccccc2)cc1,4%,1%,16µM*!,23µM*!
COc1ccc(N(CC(=O)N2c3ccccc3CC2C)S(=O)(=O)c2c(C)nn(C)c2C)cc1 (stereo unspecified),1%,4%,18µM*,?
Cc1cccc(N2CCN(C(=O)c3ccc4c(Cl)c5c(nc4c3)CCCC5)CC2)c1C,-3%,2%,?,18µM*
COc1ccc(OCC(O)CNC(=O)c2c(-c3ccccc3)noc2C)cc1 (stereo unspecified),2%,3%,-25%,-17%
COc1ccc(OCCCC(=O)Nc2nc(C)c(C(C)=O)s2)cc1,0%,1%,-6%,-3%
CC1=NOC(=O)/C1=C/c1ccc(O)c(Br)c1,.,.,?,11%
O=C(OCCN(C1=NS(=O)(=O)c2ccccc21)c1ccccc1Cl)c1ccc(Cl)cc1,-18%,0%,?,18µM*
NC(=O)CC(NSc1ccccc1[N+](=O)[O-])C(=O)O (stereo unspecified),-2%,9%,18µM*,16µM*
Cc1sc2ncnc(N3CCC(C(=O)Nc4nc(-c5ccc(F)cc5)cs4)CC3)c2c1C,-1%,5%,16µM*,?
COc1ccc(C2(CNC(=O)c3ccc(OC)c([N+](=O)[O-])c3)CCCCC2)cc1OC,1%,5%,21µM*,?
O=C(CSC1CS(=O)(=O)c2cc([N+](=O)[O-])ccc21)NNC(=O)c1ccccc1 (stereo unspecified),.,.,21µM*,13µM*
Cc1nc(Nc2ccccc2)c2oc3ccc(Cl)cc3c2n1,.,.,23µM*,?
Cc1ccc(NC(=O)CSc2nc3c(oc4ccccc43)c(=O)n2Cc2ccco2)cc1F,0%,6%,-29%,-12%
O=C(O)CSc1nnc(NC(=O)CN2CCOCC2)s1,-1%,.,5%,-3%
COC(=O)C1=C(C(=O)OC)[C@@H]2N(Cc3ccccc3)c3ccccc3[C@@]23C[C@@H](C(=O)OC)N(C(=O)COCc2ccccc2)C3=N1,2%,16%[12.3 µM],?,?
CC(C)Oc1ccc(CNC(=O)Nc2ccc3c(c2)N(C)C(=O)c2ccccc2S3)cc1,-3%,9%,23µM*,?

# Compound activity (PubChem)
